# CSC inhib: blocks cancer stem cells. cancer stem cell-like cells viability, luminescence. inhibition, % at 7.5 µM. 300,000 compounds, 1.1% hits; in the data active = inhibition above about 75%; inconclusive = no clear call, values can overlap the other calls; tested in HMLE shEcad cells
# Mdm2-MdmX inh: disrupts the human Mdm2-MdmX interaction. inhibition, % at 8 µM. AID 485346. O15151+Q00987. SaOS-2 split-luciferase Mdm2/MdmX complementation, luminescence. 330,000 compounds, 3% hits;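 active = inhibition of at least 50% at 8 µM in the primary screen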
# Calb FLC: affects C. albicans growth with fluconazole | C. albicans CaCi-2 (fluconazole-resistant clinical isolate) + fluconazole, Alamar Blue growth, 48 h | growth inhibition, % (concentration not given with the values) | 300,000 compounds, 0.57% hits | AID 1979;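 active = growth inhibition above about 58% in most replicates, limit read from the data, passing the limit was not always enough; inconclusive = exactly half the replicates above a set limit; inactive = most replicates below a set limit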;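 also: all wells also contain fluconazole at 8 µg/ml as a sub-toxic cotreatment; 0% = median of DMSO wells and 100% = median of geldanamycin control wells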
# Beta cell apopt: beta cell apoptosis inhibition; 300,000 compounds, 0.8% hits; protection from apoptosis, % (concentration not given with the values); AID 435005; INS-1E cytokine-induced death, ATP luminescence, 48 h; percent of positive-control rescue, neutral wells zero;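 active = Every replicate reaches about 75%, or at least half do and their mean reaches it too, limit read from the data; inconclusive = At least half of replicates reach the limit but their mean does not; inactive = Under half of replicates reach the limit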;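 also: 0% = cytokine-treated negative control wells and 100% = positive control rescue; higher means more ATP so stronger rescue from cytokine killing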
# SKKanGAS inh: SKKanGAS growth inhibition. S. pyogenes SKKanGAS, kanamycin growth, BacTiter-Glo, 6 h. inhibition, % at 7.5 µM. 300,000 compounds, 1.3% hits. AID 1662;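 active = mean replicate score, as percent of positive control median, at least 50; inconclusive = mean below 50 but one replicate at or above 50; inactive = mean and every replicate below 50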;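 also: strain carries kanamycin resistance gene driven by streptokinase promoter and grows in 40 µg/ml kanamycin; loss of luminescence reflects streptokinase promoter inhibition or plain growth inhibition; 0% = median of DMSO wells and 100% = positive control at its reference dose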
# MPTP inh: permeability transition pore inhibition; isolated mouse mitochondria, Ca2+ swelling absorbance, 30 min; inhibition, % at 10 µM; 360,000 compounds, 1.4% hits;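 active = inhibition of 50% or more, scaled per plate between neutral and stimulator controls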;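 also: 0% = DMSO wells given calcium and 100% = 1 mM EGTA wells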
# Mdm2-MdmX conf: confirmation of human Mdm2/MdmX interaction inhibitors; shares compounds with Mdm2-MdmX inh; 10,000 compounds, 55% hits; Mdm2-MdmX binding, luminescent assay; inhibition, % at 8 µM; in the data active = inhibition above about 40%
# FLuc counter: full-length luciferase inhibition in Mdm2/MdmX counter-screen. shares compounds with Mdm2-MdmX inh. SaOS-2 full-length luciferase counterscreen, luminescence. inhibition, % at 8 µM. 6,200 compounds, 77% hits;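 active = mean inhibition at 8 µM reaching about 37%, which flags the compound as non-specific, limit read from the data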;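 also: p53-null SaOS-2 cells with luciferase driven by a doxycycline-inducible promoter; compound on cells about two nights before reading with doxycycline added after day one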
# The depositor's hits bear a star; u = inconclusive; x = no result shown. The list is not random: actives were taken first. Their share in the collection is about 5.4%.
SMILES,CSC inhib,Mdm2-MdmX inh,Calb FLC,Beta cell apopt,SKKanGAS inh,MPTP inh,Mdm2-MdmX conf,FLuc counter
CN(C)/C=C/C(=O)c1ccc(N2CCN(c3ncc(C(F)(F)F)cc3Cl)CC2)cc1,26,92*,21,0,16,-1,1,x
Nc1nc2ccc(Cl)cc2cc1C(=O)NCCCN1CCOCC1,x,x,x,x,x,-1,x,x
CCOc1ccc(CN(C)C(=O)CCl)cc1,-12,56*,-3,2,0,2,22,x
COc1ccc2c(-c3cnc(N4CCOCC4)nc3)c(-c3ccc(S(C)(=O)=O)cc3)sc2c1,39,68*,x,-13,x,0,-2,x
COc1ccc2c(c1)CC/C2=N\OC(=O)c1cccc(C)c1,6,97*,8,-1,-8,-2,55*,13
CCOCCOC(=O)c1[nH]c2c(c1C)C(=O)CC(c1cccs1)C2 (stereo unspecified),57,54*,6,24,1,1,61*,92*
CCOC(=O)CC1C(=O)NCCN1C(=O)c1ccc(Cl)cc1Cl (stereo unspecified),x,-9,3,x,-1,-1,x,x
CC(C(=O)NCc1ccccc1)n1c(Cc2cc(F)cc(F)c2)nc2ccccc21 (stereo unspecified),x,x,x,x,x,0,x,x
OCc1nc2c(ccc3ccccc32)[nH]1,-20,8,2,-7,-9,0,x,x
O=C(Nc1ccc(O)c2c(=O)cc(-c3ccccc3Cl)oc12)c1ccc(Cl)c(Cl)c1,-3,66*,2,-2,-4,0,26,x
C/C(=N/NC(=O)c1sc(=S)n(C)c1C)c1ccccc1,-6,53*,11,-5,-6,2,5,x
Cc1ccccc1NC(=O)Cc1nc(COC(=O)COc2ccccc2C(C)C)cs1,5,17,x,-2,x,-1,x,x
Cc1ccc2[nH]c(=O)c(CN(Cc3ccco3)S(=O)(=O)c3c(C)ccc4nsnc34)cc2c1,-16,55*,-5,0,5,2,6,x
CC(=O)c1sc(NC(=O)CS(=O)(=O)c2ccccc2)nc1-c1ccccc1,1,-4,1,x,-3,1,x,x
Cc1nc2scc(-c3ccccc3)c2c(=O)n1N=C1C=CC(=O)C=C1,x,70*,22,x,9,x,42*,13
CCN(CC)c1ncnc2c1ncn2Cc1c(Cl)cccc1Cl,25,-18,-9,14,21,11,x,x
COc1cc(C2C(C#N)=C(N)Oc3cc(O)ccc32)cc(OC)c1OC (stereo unspecified),61,65*,-1,-8,-8,0,67*,67*
CC(=O)NC1CC2CCCC(C1)N2C(=O)Nc1cccc(C)c1 (stereo unspecified),x,x,x,x,x,-1,x,x
Clc1ccc(CNCC2CCCO2)c(Cl)c1 (stereo unspecified),-1,18,-5,-6,-5,2,x,x
Cc1oc(-c2ccc(Cl)cc2)cc1C(=O)NC1CCN(Cc2ccccc2)CC1,14,60*,-6,x,0,0,28,x
CNS(=O)(=O)c1cccc(C(=O)OCC(=O)c2ccc[nH]2)c1,2,-12,x,1,x,-2,x,x
O=C1N/C(=N/N=C/c2ccccc2O)SC1Cc1ccc(F)cc1 (stereo unspecified),49,71*,-10,87*,u,6,53*,10
CCOc1ccccc1NC(=O)NNC(=O)c1ccc2ccccc2c1,x,60*,5,2,0,-2,50*,83*
Cc1[nH]c2ccc(C(=O)N3CCN(c4cccc(Cl)c4)CC3)cc2c1C,65,51*,x,0,27,1,57*,56*
COc1cc(/C=C/C(=O)Nc2ccc3nc4n(c(=O)c3c2)CCCC4)cc(OC)c1OC,18,43,u,8,13,0,x,x
SMILES,CSC inhib,Mdm2-MdmX inh,Calb FLC,Beta cell apopt,SKKanGAS inh,MPTP inh,Mdm2-MdmX conf,FLuc counter
CCCCCCCOc1ccc(C2CC(=O)N(C)C2=O)cc1 (stereo unspecified),25,-11,-15,-3,-7,2,x,x
Cc1ccc(SC(c2ccccc2)C(Cn2cncn2)C(=O)c2ccccc2)cc1 (stereo unspecified),-9,60*,-4,-12,5,0,23,x
O=C(CCCOc1ccc(Cl)cc1Cl)N/N=C\C1CCCCC1,8,18,-22,-4,4,5,x,x
O=C(N/N=C(\Cc1ncc[nH]1)c1ccccc1)c1ccccc1,20,76*,u,46,9,x,53*,25
COc1ccc(-c2c(C#N)c(N)nc(Sc3ccc(Cl)cc3)c2C#N)cc1,17,33,-17,36,0,14,x,x
COC(=O)c1ccc(NC(=O)C(=O)c2cn(CC(=O)N3CCOCC3)c3ccccc23)cc1,-6,55*,7,3,-7,-1,0,x
Nc1nc(Cl)nc2ccc(Br)cc12,4,43,-20,-1,-5,4,x,x
Cc1cc(N2CCOCC2)ccc1/C=C1\NC(=O)N(Cc2ccccc2F)C1=O,11,71*,2,8,0,1,10,x
CC1CCN(C(=O)C2Cc3ccccc3CN2S(=O)(=O)c2ccc(F)cc2)CC1 (stereo unspecified),-9,11,6,-2,4,20,x,x
CC(=O)Nc1ccc(NC(=O)c2ccc(C3SCC(=O)N3CCc3ccccc3)cc2)cc1 (stereo unspecified),-1,20,32,-1,4,0,x,x
O=Cc1c[nH]c2cccc(OCc3ccccc3)c12,x,57*,x,x,x,-2,53*,64*
CCOC(=O)Cn1c(-c2ccc(OC)cc2)c(-c2ccc(OC)cc2)nnc1=O,-11,4,13,-5,-1,0,x,x
CC(=O)Nc1ccc(Nc2cc(C)nc3c(-c4ccc(Cl)cc4)c(C)nn23)cc1,69,31,4,x,37,0,x,x
N=c1c2c(-c3ccccc3)c(-c3ccccc3)n(Cc3ccco3)c2ncn1Cc1ccco1,61,98*,u,68,1,7,46*,31
COc1ccc(OC)c(-c2nnc3n2N=C(c2ccc(OC)c(OC4CCOC4)c2)CS3)c1 (stereo unspecified),44,68*,x,19,x,-1,63*,93*
COc1ccccc1N1CCN(C(=O)c2ccc3[nH]c(C)c(C)c3c2)CC1,56,51*,-5,6,8,0,63*,66*
CC1CC(C)CN(CC(=O)NC(c2ccccc2)c2ccccc2)C1 (stereo unspecified),-7,10,2,-5,0,1,x,x
O=C(NCCc1ccccc1)c1ccc2c(c1)OCCCO2,10,97*,-20,3,2,-2,94*,52*
CCCCn1c(SCC(=O)NCc2ccco2)nc2c1c(=O)n(C)c(=O)n2C,-3,12,-2,-4,2,0,x,x
Cc1ccccc1NC1=CC(=O)CC(C)(C)C1,-11,16,-2,x,-2,-1,x,x
COc1cc(OC)c2c(-c3ccccc3)cc(=O)oc2c1C(CCN1CCCC1)c1ccc2c(c1)OCO2 (stereo unspecified),15,81*,-18,3,10,-1,14,x
Cc1nn(Cc2ccc(Cl)cc2Cl)c(C)c1NC(=O)c1nn(C)cc1Cl,-7,13,-7,-6,-6,-2,x,x
